Experimental data as given in PubChem BioAssay AID738 (SRMLSC, 2007).
In all, about 98,000 compounds went through this assay and about 4,900 (5%) were called active. Rule as the data show it: active = inhibition above about 30%; inactive = the rest. The sample as a whole holds a higher share of actives than the screen did.

Test: growth inhibition of yeast control strain, primary screen, counter-screen for post-Golgi transport modulator project (AID 738)
Settings: efflux-deficient yeast background strain, growth absorbance A615, 16 h; at 10 µM; stronger effect = higher value

Compound	inhibition
CCCSc1nc2c(c(=O)n(C)c(=O)n2C)n1Cc1ccc(C)cc1	51.8% (active)
CC(C)CNC(=S)NNC(=O)c1ccccc1OC(F)F	9.35% (inactive)
Cc1ccccc1OC/C(O)=C(\C#N)c1nc2ccccc2[nH]1	48.1% (active)
C=CCn1c(C)cc(C(=O)CN2C(=O)c3ccccc3C2=O)c1C	11.4% (inactive)
CCOC(=O)N1CCN(c2c(NCCCN3CCCC(C)C3)c(=O)c2=O)CC1 (stereo unspecified)	-0.16% (inactive)
CCc1cc(C(c2ccccc2OC)N2CCOCC2)c(NC(=O)c2ccccc2)s1 (stereo unspecified)	14.6% (inactive)
Cc1noc(C)c1S(=O)(=O)N(CC(=O)Nc1ccc2c(c1)OCCO2)c1ccc(C(C)C)cc1	36.1% (active)
Cc1ccc2c(c1)-c1c(ssc1=S)C(C)(C)N2C(=O)CN1C(=O)c2ccccc2C1=O	60.3% (active)
Cc1ccc(NC(=O)C(C)c2cccc(C(=O)c3ccccc3)c2)cc1 (stereo unspecified)	9.41% (inactive)
CCC(=O)NC(=Nc1nc2ccccc2s1)NC(=O)CC	35.9% (active)
COc1ccc2[nH]c3ccc(OC)cc3c2c1	8.06% (inactive)
CC(=O)c1sc(NC(=O)c2cccc3ccccc23)nc1C	-0.59% (inactive)
Cc1nc(SCC(=O)c2ccccc2)c([N+](=O)[O-])[nH]1	-2.62% (inactive)
Cc1cccc(NC(=S)N2CCC(c3nc4ccccc4s3)CC2)c1	10.4% (inactive)
CCOC(=O)CN1C(=O)C(=O)c2cc(C)ccc21	5.42% (inactive)
Cc1ccc(CNC(=O)CCNC(=O)Cn2ccc3ccccc3c2=O)cc1	7.83% (inactive)
Cc1cc(OC(=O)c2ccc(Cl)cc2)cc(=O)n1C	-4.12% (inactive)
COc1ccc(Cl)cc1NC(=O)CN(C)C(=O)CNC(=O)C12CC3CC(CC(C3)C1)C2	11.5% (inactive)
COc1ccc(C2CC(c3ccc(C)cc3)Nc3ncnn32)cc1 (stereo unspecified)	0.32% (inactive)
COc1cccc(-c2cc3nc4c(c(N5CCC6(CC5)OCCO6)n3n2)CCCC4)c1	77.5% (active)
Cc1[nH]n(-c2cccc(Cl)c2)c(=O)c1-c1ccc(Cl)cc1	55.6% (active)

Compound	inhibition
CCn1c(SCC(=O)Nc2ccc(OC)c(OC)c2)nnc1-c1c[nH]c2ccccc12	7.39% (inactive)
CC(C)OC(=O)CN1C(=O)c2ccccc2C1=O	7.83% (inactive)
Cc1ccc(C(=O)OC2=CC(=O)CC(C)(C)C2)cc1	-1.57% (inactive)
O=C(CN1CCN(c2nc(-c3ccccc3)cs2)CC1)NCc1ccc2c(c1)OCO2	44.6% (active)
O=C(c1cc(-c2ccc(O)cc2)on1)N1CCCc2ccccc21	23.4% (inactive)
Cc1cccc(NC(=O)CN2CCCN(S(=O)(=O)c3ccc(Br)s3)CC2)c1	41.2% (active)
NC(=O)c1nsc(C(=O)N(CC(=O)NCc2ccc(F)cc2)Cc2ccco2)c1N	-18.4% (inactive)
O=C(CSCc1c(Cl)cccc1Cl)NN1C(=O)c2ccccc2C1=O	8.98% (inactive)
NC(=O)C1CCN(C(=O)c2ccc(C(F)(F)F)cc2)CC1	36.9% (active)
CCOC(=O)c1cc2ccccc2nc1C	3.8% (inactive)
Cc1ccc(S(=O)(=O)Nc2nc3ccccc3nc2N2CCc3ccccc3C2)cc1	19.2% (inactive)
O=C(NC1CCN(C(=S)NCc2ccco2)CC1)c1ccc(F)cc1	7.63% (inactive)
CC(C)CCn1c(CN(C)Cc2ccccc2)nc2c1c(=O)n(C)c(=O)n2C	9.18% (inactive)
COC(=O)c1c(NC(=O)c2cccs2)sc2c1CCCC2	10.9% (inactive)
CCOC(=O)C1=C(C)NC(C)=C(C(=O)OCC)C1c1ccccn1	-6.97% (inactive)
Clc1ccc(-n2nnnc2CN2CCCCC2)cc1Cl	-0.16% (inactive)
COc1ccc(-c2csc(N3CCN(Cc4ccc5c(c4)OCO5)CC3)n2)cc1	-2.01% (inactive)
COc1ccc(C(c2nnnn2Cc2cccs2)N2CCN(c3ccccc3)CC2)cc1OC (stereo unspecified)	11.7% (inactive)
O=C(Nc1ccc(Cl)cc1)N1CCc2[nH]c3ccccc3c2C1	36.5% (active)
N#Cc1nc(Cc2ccccc2)oc1NCCc1ccccc1	21.1% (inactive)
O=[N+]([O-])c1ccc(Oc2ccc(F)cc2Br)c2ccncc12	68.3% (active)

Compound	inhibition
CCOc1ccc(Nc2nc(Cc3nnc(SCC(=O)NC4CCCC4)n3C)cs2)cc1	5.32% (inactive)
COc1ccccc1N1CCN(Cc2ccc(OC)c3ccccc23)CC1	34.9% (active)
COc1ccc(NC(=O)COC(=O)Cn2c(C)nc3ccccc32)cc1OC	1.03% (inactive)
O=C(CCn1c(=S)[nH]c2ccccc2c1=O)NCCCN1CCCC1=O	18.7% (inactive)
CN(C)S(=O)(=O)c1ccc(N2CCCC2)c(C(=O)NCc2ccccc2)c1	4.17% (inactive)
COC(=O)Cc1nc2ccccc2[nH]1	0.73% (inactive)
COc1cc(/C=N\NC(=O)C2C(=O)NCC2c2ccccc2)cc(OC)c1O (stereo unspecified)	-0.14% (inactive)
Cn1cccc1C(=O)NC(=O)COC(=O)Cc1coc2ccc3ccccc3c12	33% (active)
O=c1c2ccccc2nc2n1C(CSc1ccc(F)cc1)CN2 (stereo unspecified)	8.1% (inactive)
O=S(=O)(c1ccccc1)N(CC(O)CN1CCCCC1)c1ccccc1 (stereo unspecified)	-1.97% (inactive)
CCOc1ccc(C(CCc2ccccc2)NC(=O)c2ccc(OC)c(OC)c2)cc1OCC (stereo unspecified)	-3.35% (inactive)
O=Cc1c(N2CCN(c3cccc(Cl)c3)CC2)nc2ccccn2c1=O	20% (inactive)
O=C(Cc1cccs1)N1CCCC(c2nc(-c3ccc(S(=O)(=O)N4CCCC4)cc3)no2)C1 (stereo unspecified)	2.8% (inactive)
Cc1ccc(C(=O)N2CCN(C(=O)N3CCOCC3)CC2)cc1	-1.43% (inactive)
COc1ccc(C2Nc3ccccc3C(=O)N2Cc2ccccc2)cc1Cn1nnc2ccccc21 (stereo unspecified)	13.4% (inactive)
CCC(C)NC(=O)CCCc1ccccc1 (stereo unspecified)	28.4% (inactive)
O=C(NCC1CCC(C(=O)O)CC1)OCc1ccccc1 (stereo unspecified)	8.23% (inactive)
CC1=CC(C)(C)N(C(=O)CSc2nccn2C)c2cc(C)ccc21	1.07% (inactive)
COc1ccc(/C=C(\NC(=O)c2ccc(OC)c(OC)c2)C(=O)NCCc2c[nH]c3ccccc23)cc1	6.34% (inactive)
